Bioassay records: PubChem, The Scripps Research Institute Molecular Screening Center
Sampled rows, rich in hits. Any-hit rate of the full collection: about 5.7%.
AHR act – human AHR activation; 320,000 compounds, 2.5% hits; P35869; activation, % at 5 µM; AHR-responsive luciferase reporter cells, luminescence; in the data active means activation above about 47%;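 further: 0% = vehicle wells and 100% = reference agonist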
DAX1 inh-1 – DAX1 (NR0B1) inhibition, primary screen. HEK293T StAR-luciferase reporter, SF-1/DAX-1 repression relief. inhibition, % at 6.8 µM. 370,000 compounds, 1.1% hits. AID 652010;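 active means inhibition above the mean over all tested compounds plus 3 SD, cut at about 3.6% in these data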;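 further: 0% = DAX-1 cells with DMSO and 100% = cells lacking DAX-1 with DMSO; higher inhibition means more luminescence from relief of DAX-1 repression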
hgDAF12 agonist – agonists of H. glycines DAF-12 nuclear receptor. 370,000 compounds, 1.8% hits. HEK293 GAL4-hgDAF12 UAS-luciferase reporter, agonist luminescence; normalized to butyrate control. activation, % at 6.8 µM. AID 687014;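 active means activation above a cutoff set at the mean of all screened compounds plus 3 SD, cut at about 10% in these data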;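 further: 0% = DMSO wells and 100% = sodium butyrate wells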
DAX1 inh-2 – NR0B1 (DAX1) inhibition; 340,000 compounds, 0.99% hits; inhibition, % at 6.75 µM; HEK293 Gal4-DAX1 luciferase reporter, luminescence;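 active means inhibition above the mean over all tested compounds plus 3 SD, cut at about 4.2% in these data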;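 further: 0% = DAX1-transfected cells with DMSO and 100% = empty-vector control cells with DMSO; inhibition shows as a rise in luminescence from relieved DAX1 repression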
hcDAF12 agonist – H. contortus DAF-12 activation, primary screen | HEK293 hcDAF-12 lit1-tk-luc reporter, luminescence; 0% DMSO, 100% Δ7-dafachronic acid | activation, % at 6.8 µM | 370,000 compounds, 1.4% hits;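 active means activation above the mean of all tested compounds plus 3 SD, cut at about 5.5% in these data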;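 further: 100% = response to 3 µM Δ7-dafachronic acid high control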
ssDAF-12 act – activators of S. stercoralis DAF-12 nuclear receptor. 370,000 compounds, 1% hits. activation, % at 6.8 µM. HEK293 ssDAF-12/GRIP1 lit1-tk-luc reporter, luminescence; % of 3 µM dafachronic acid response;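 active means activation above the mean over all tested compounds plus 3 SD, cut at about 0.9% in these data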;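 further: 0% = DMSO-only wells and 100% = 3 µM delta7-dafachronic acid wells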
An asterisk follows results filed as active; x = not tested or not shown.

SMILES	AHR act	DAX1 inh-1	hgDAF12 agonist	DAX1 inh-2	hcDAF12 agonist	ssDAF-12 act
COCCN(C(=O)CSc1nnc(-c2ccc(C(C)(C)C)cc2)n1N)c1c(N)n(CC(C)C)c(=O)[nH]c1=O	6	0	2	4	1	-1
COC(=O)N/N=C(\CCC(=O)O)c1cccs1	8	0	3	3	-1	-1
CCC(=O)NC(=S)Nc1ccc(OC)cc1OC	70*	0	4	0	-3	-2
O=[N+]([O-])c1ccc2nc(SCc3cn4ccccc4n3)[nH]c2c1	31	0	4	0	-2	-1
Cc1ccc(Cl)cc1N1CCN(C(=O)Cc2c(C(=O)O)[nH]c3ccccc23)CC1	8	0	-2	1	5	1.2*
FC(F)(F)Oc1ccccc1C(c1nnnn1C1CCCC1)N1CCN(C/C=C/c2ccccc2)CC1 (configuration not stated)	x	3	0	x	1	0
O=C(CSc1nnc(-c2cccc(Br)c2)o1)N1CCNC1=O	10	2	7	0	5	0
O=c1cc(-c2cccc(F)c2)[nH]c2ccccc12	61*	2	-3	0	2	0
CCn1c(NC(=O)C2CCCCC2)nc2ccccc21	1	0	0	1	-1	0
O=C(O)CC/C(=N\NC(=O)c1ccccc1)c1cccs1	6	1	11*	2	0	-1
COc1ccc(OC)c(CCNC(=O)CC2Oc3ccc(C)cc3NC2=O)c1 (configuration not stated)	x	0	-1	1	-1	-1
N#C/C(=C\c1ccc2c(c1)OCCO2)C(=O)Nc1nccs1	3	0	4	2	3	-1
O=C(Nc1ccc2oc(=O)ccc2c1)c1cc2ccccc2o1	-5	0	6	2	4	0
O=C(CN1CCOCC1)n1c2ccccc2c2ccccc21	18	0	4	0	2	-1
COC(=O)c1ccc(CSc2nc3ccccc3o2)cc1	1	2	10	-1	2	1
CCOC(=O)c1cc(-c2csc(N/N=C/c3ccccc3Cl)n2)on1	50*	0	0	2	2	-1
C[C@@H]1O[C@H](C2CC2)Cc2[nH]c(=S)[nH]c(=O)c21	x	1	2	x	-1	-1
CCOC(=O)C(=O)N(CC)C1CCS(=O)(=O)C1 (configuration not stated)	12	0	-1	0	5	1.2*
Cc1cc2nc(-c3cccc(Cl)c3)c(Cc3cccc(Cl)c3)n2c(C)c1Br	x	1	2	x	3	0
COC(=O)C1=C(C)N(Cc2ccccc2C(F)(F)F)C(=NCc2ccccc2)NC1c1ccc(F)cc1 (configuration not stated)	x	0	2	x	0	-1
CCOC(=O)/C(=C/c1cn(C)c2ccccc12)NC(=O)c1ccccc1	49*	0	3	0	4	-1
CCN(C(=O)CSc1nnnn1-c1ccc(Cl)cc1)C1CCS(=O)(=O)C1 (configuration not stated)	1	4.0*	-1	1	0	-1
COc1ccc2nc(NNC(=O)c3cc(=O)c4ccccc4o3)sc2c1	73*	2	9	0	5	0
CC(=O)n1c2c(c3ccccc31)OC(N)=C(C#N)C2c1ccc(C(C)C)cc1 (configuration not stated)	44	0	-1	3	5.6*	-1
Cc1ccc(CN2CCC(CNC(=O)Nc3ccccc3F)CC2)cc1	1	-1	-1	4.4*	-1	0
O=C1N/C(=N/O)S/C1=C/c1cccnc1	5	1	-2	3	0	-2
CCC(C)Nc1nc(N)c([N+](=O)[O-])c(Nc2ccccc2OC)n1 (configuration not stated)	69*	0	-2	-2	-3	-2
